Reference: PMC7819943, “Rice protein-binding microarrays: a tool to detect cis-acting elements near promoter regions in rice”
The full ranking holds about 68,000 sequences; the median of “fluorescence intensity (a.u.)” is about 9,100, and the highest 2% start at about 16,000. The sample holds the highest values, similar sequences and a random draw of the others, so the mix is not that of the screen.

Each sequence was assayed against OsWRKY34 (Oryza sativa, UniProt Q0JBA9 1-250) (assay: protein-binding microarray (RPBM); PBS, 2% BSA, 51.3 ng/ul salmon testes DNA, 50 uM zinc acetate, 200 nM TF, 25 C, 1 h; high values mean tight binding). Settings: protein: recombinant; tags: N-terminal polyhistidine and DsRed monomer fusion (pET32a); label: CyDye5-dUTP incorporated in the synthesized complementary strand; 3' TTTTT single-stranded linker to array surface; dsDNA, one strand shown.
OsWRKY34, sequence (Q0JBA9 entry or part of it): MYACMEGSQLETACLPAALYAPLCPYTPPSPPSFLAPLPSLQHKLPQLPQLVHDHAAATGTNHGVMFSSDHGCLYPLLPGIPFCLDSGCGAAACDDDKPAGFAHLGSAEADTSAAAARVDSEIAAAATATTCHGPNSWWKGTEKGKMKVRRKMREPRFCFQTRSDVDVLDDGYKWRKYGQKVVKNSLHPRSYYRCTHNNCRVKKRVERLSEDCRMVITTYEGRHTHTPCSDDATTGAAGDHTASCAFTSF
In short: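 Transcription factors were each fused at the N-terminus to a polyhistidine tag plus DsRed and expressed in E. coli BL21-CodonPlus before Ni–NTA purification. Binding to a double-stranded custom Agilent array was carried out with 200 nM protein at 25 °C for 1 h in PBS, 2% BSA, salmon testes DNA and 50 µM zinc acetate. The binding signal is per-feature fluorescence intensity, in arbitrary units, on an Axon 4000B scanner.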

Sequence | binding signal
TTCCCTCCATATTTTAATGTATGACGCCGTTGACTTTTTACGGAGTCACCTAGTGCAG | 17700 fluorescence intensity (a.u.)
GTTTGACACCGTGGACTTTTTTAAATATGTTTGACCATTCCGGAGTCACCTAGTGCAG | 11800 fluorescence intensity (a.u.)
TATTTGACTTCCGGCTTTTGTTTCCTTGATACTTTACTCTCGGAGTCACCTAGTGCAG | 9780 fluorescence intensity (a.u.)
TTAACTTTTTAGTACGTGTTTGACCATTCGTATTATTCAACGGAGTCACCTAGTGCAG | 9020 fluorescence intensity (a.u.)
GGCTCGGGGCGGCGGAATCATGGGCGATTGGGGCGGCAACCGGAGTCACCTAGTGCAG | 22500 fluorescence intensity (a.u.)
AGACCGTTGACTTGACTAGTCCACTCCTCTTTCACACGTACGGAGTCACCTAGTGCAG | 12100 fluorescence intensity (a.u.)
CGTTCGCATCCACCACCAGTGCTCCGCCTGCCAGATCCATCGGAGTCACCTAGTGCAG | 9140 fluorescence intensity (a.u.)
CCTCGAGCTGTGCACGGCTGGTTCGTCTCGCGCCGCTTATCGGAGTCACCTAGTGCAG | 10900 fluorescence intensity (a.u.)
CCAAGCTTGTCGTGCCCGTATGTTCGCGTCCATCGTTGACCGGAGTCACCTAGTGCAG | 19800 fluorescence intensity (a.u.)
CCCTCCGTTTCAAAATGTTTGACACCGTTGACTTTTTAATCGGAGTCACCTAGTGCAG | 14900 fluorescence intensity (a.u.)
CTTTTTTTCCAACGTTTGACCATTTGTCTTATTCAAAAAACGGAGTCACCTAGTGCAG | 8560 fluorescence intensity (a.u.)
TTGACTTTTTAAAATATGTTTGACCGTTCGTCTTATTCAACGGAGTCACCTAGTGCAG | 8040 fluorescence intensity (a.u.)
GACCGCCGCCGCTTGAGCTGACCTGACCCCGAGCCGAGCCCGGAGTCACCTAGTGCAG | 8250 fluorescence intensity (a.u.)
CGTGGCCCATCTCCAATTCTCCAGTTGCTTCCTTTTCGTTCGGAGTCACCTAGTGCAG | 12600 fluorescence intensity (a.u.)
TGCGGCTTTGATTTGCGGGGTTCACACACGAGTAATTGCACGGAGTCACCTAGTGCAG | 10900 fluorescence intensity (a.u.)
TCATTCCGATTTGGTGGGGTTTGAGTTTGATTGATTCTTTCGGAGTCACCTAGTGCAG | 19300 fluorescence intensity (a.u.)
ACCTGGCTGTGCATGTACTACCCCAATGCATTTCTCTCTCCGGAGTCACCTAGTGCAG | 8250 fluorescence intensity (a.u.)
CATCCGTATTTTAATGTATGACACCGTTGACTTTTCGACTCGGAGTCACCTAGTGCAG | 19100 fluorescence intensity (a.u.)
ATCGCTGCTGTCTTCTCAAATTATAATTTACCGTTTTTAACGGAGTCACCTAGTGCAG | 8090 fluorescence intensity (a.u.)
TTTTGGATTTTGTTTCATTTTTTTTACATGCATTGGATTACGGAGTCACCTAGTGCAG | 8120 fluorescence intensity (a.u.)
GTAGGAGGAGGAGGAGGAGGTGGTGGTGGTGGTGGTGATGCGGAGTCACCTAGTGCAG | 15100 fluorescence intensity (a.u.)
TGTCTCTCTTTGACATCTTGTTTCCCATAACCTAAAGATACGGAGTCACCTAGTGCAG | 8260 fluorescence intensity (a.u.)
ATTTTTTCACGTTCGGACCTATGGTTTTTTTGCCACTTTGCGGAGTCACCTAGTGCAG | 8520 fluorescence intensity (a.u.)
CACCAGCATCCTCGCACGGTCGCGACCCCTCCCGCACCTCCGGAGTCACCTAGTGCAG | 8200 fluorescence intensity (a.u.)
CTTTGCGTCTCCTCCCCTTTCTAATCCACTTTTTATTTTTCGGAGTCACCTAGTGCAG | 9730 fluorescence intensity (a.u.)
GTGGTGGCGGTGGAGGTGGAGGTGGAGGCGCCGTGGTGCGCGGAGTCACCTAGTGCAG | 12600 fluorescence intensity (a.u.)
CTTACTCTCTCCGTCTCTAAATATTTGACGCCGTTGACTTCGGAGTCACCTAGTGCAG | 12900 fluorescence intensity (a.u.)

Sequence | binding signal
TTCCCTAAATGTTTGACACCGTTGACTTTTTTTTAAACATCGGAGTCACCTAGTGCAG | 33300 fluorescence intensity (a.u.)
CCCCACATTTTCTTTCACCTTCTCTTCCATTCCACCTCTCCGGAGTCACCTAGTGCAG | 10100 fluorescence intensity (a.u.)
ACCTCCTTTTCATACAGCCGGCGTGGCATTTGTGGGCCCACGGAGTCACCTAGTGCAG | 9220 fluorescence intensity (a.u.)
CCATATCGTTTTGACGTTTTTAGTGTAGGTCAATTTATAGCGGAGTCACCTAGTGCAG | 8170 fluorescence intensity (a.u.)
TTGTAGTACTAGGTCGTATCTAATACTAGTTGATTTTTTACGGAGTCACCTAGTGCAG | 8190 fluorescence intensity (a.u.)
CGGAGTCGGTCAAGCTTAACCACTATTCCTTTCCGGATTGCGGAGTCACCTAGTGCAG | 61500 fluorescence intensity (a.u.)
CCACCACCACCACGCCACGGCAGCCGCACCGCACCGCACCCGGAGTCACCTAGTGCAG | 8390 fluorescence intensity (a.u.)
ATTTTTATAGTATTACATCTACGTGTAAAGTTTCATCTTTCGGAGTCACCTAGTGCAG | 8260 fluorescence intensity (a.u.)
AAACTTAGCAAGAGCTCTGACCTATTGGAAAATTTTCTTTCGGAGTCACCTAGTGCAG | 9480 fluorescence intensity (a.u.)
GCTCCAGATCTGTGGGTGTCTTTGGGTGAGTGGGCAAATACGGAGTCACCTAGTGCAG | 11200 fluorescence intensity (a.u.)
CGCGCCATCTCCATGTCATCGTCGTCGTCTGTGTCCCCTTCGGAGTCACCTAGTGCAG | 10700 fluorescence intensity (a.u.)
TATATCATATGCGGGCGTGATCTATTGGGGCGGGGTGTGGCGGAGTCACCTAGTGCAG | 20000 fluorescence intensity (a.u.)
GAGAGGATGGAGGTGGATGAGGGAGAGGGGCGGGAGACCGCGGAGTCACCTAGTGCAG | 9460 fluorescence intensity (a.u.)
GCGAACTCCGAGCGCGGAGGTTGAGGCGGCGGCGAGCGTGCGGAGTCACCTAGTGCAG | 9820 fluorescence intensity (a.u.)
TTCCTTTTTTCCCGCCCGTTCCTTTTTTGTTTGTTATGTTCGGAGTCACCTAGTGCAG | 15700 fluorescence intensity (a.u.)
CTCGTCGTCTCCTCCGCTCCTTGCGCCATCTCGCGGCTGACGGAGTCACCTAGTGCAG | 11500 fluorescence intensity (a.u.)
AATGAAAAATGGGGATGGGATTGGGATTGAGAAATGAATGCGGAGTCACCTAGTGCAG | 9280 fluorescence intensity (a.u.)
TATGTGTTTTTTGCCGATTAAATTATTACGGGATATATAACGGAGTCACCTAGTGCAG | 9680 fluorescence intensity (a.u.)
GTTGACTTTTTTTCACATGTTTGACCATTCATCTTATTCACGGAGTCACCTAGTGCAG | 13400 fluorescence intensity (a.u.)
GATTTTTCTTTACATGTTCTTTTTCATCGATCTTTTGAGACGGAGTCACCTAGTGCAG | 9460 fluorescence intensity (a.u.)
GGCGCCGGCGCTAGCGCCCACGTCGGGGTTGGGGTTGGGGCGGAGTCACCTAGTGCAG | 16600 fluorescence intensity (a.u.)
GCAGCGACGACATCTGACGGCCTCACCTACCTTTCGGTCTCGGAGTCACCTAGTGCAG | 8460 fluorescence intensity (a.u.)
GACGTGTTTGGTCTTCGGTTCGGTGGGTCTCAAGTTCTGACGGAGTCACCTAGTGCAG | 19400 fluorescence intensity (a.u.)
GTGAAGCGATCTGTATTGGTGGAGGGGAGGGGAGGGGATGCGGAGTCACCTAGTGCAG | 24000 fluorescence intensity (a.u.)
CTTTCGCGTTTTCCTTGGGTTTGACAATGGGCTACATTGCCGGAGTCACCTAGTGCAG | 9400 fluorescence intensity (a.u.)
TCGGCCCGAGCGGTGGCGGTGGCGGTGGCGGAGGAGGAGGCGGAGTCACCTAGTGCAG | 10100 fluorescence intensity (a.u.)
TTAATGTATGACGCCGTTGACTTTTTAATAAACGTTTGACCGGAGTCACCTAGTGCAG | 40900 fluorescence intensity (a.u.)
